“And” between values parts separate entries of the source, which are not always exact repeats. Identical values can stand only once. Records with an inconclusive call do not appear. More than one record can exist for a structure, and the calls need not agree. The source made the active and inactive calls. The calls were made as follows, unless noted: active = hit-call score of the fitted dose curve at least 0.9, where 1 is the maximum; inconclusive = response in the unintended direction; inactive = score below 0.9.
Read-out: not listed separately
Assay: BSK_3C_Proliferation: Cell Proliferation Assessment in the BioMAP Diversity Plus: 3C Assay (AID 2283006; active = hit-call score of the fitted dose curve at least 0.9, where 1 is the maximum; inactive = score below 0.9;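 as to AC50: potency may reflect either rise or fall in cell number versus DMSO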)
Details: primary human endothelial cells (HUVEC)
Summary of the method: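 Read-out is total protein by SRB absorbance at 560 nm, taken as a proxy for relative cell number. Primary human umbilical vein endothelium cultured below confluence was dosed for 48 h, TCA-fixed and SRB-stained; curves were fitted bidirectionally versus DMSO.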

Row | Compound | AC50 | outcome
1 | Cc1cccc2c1ccc1ccccc12 | 20 µM (active) | 
2 | CCCCCCCCCCCCCCCCCC[N+](C)(C)Cc1ccccc1 | 0.281 µM (active) | 
3 | COc1cc(OC)nc(NC(=O)NS(=O)(=O)Nc2ccccc2C(=O)N(C)C)n1 |  | inactive
4 | O=C(NO)c1ccccc1 |  | inactive
5 | O=C(O)C(F)(F)OC(F)(F)C(F)(F)OC(F)(F)C(F)(F)OC(F)(F)C(F)(F)C(F)(F)C(F)(F)F | 18 µM (active) and 18.4 µM (active) | 
6 | CC1=NN(c2ccccc2)C(=O)C1 |  | inactive
7 | O=C(O)CCC(F)(F)C(F)(F)C(F)(F)C(F)(F)C(F)(F)F |  | inactive
8 | Oc1cc2ccccc2cc1O |  | inactive
9 | NC(=NCCCCCCN=C(N)/N=C(\N)Nc1ccc(Cl)cc1)/N=C(\N)Nc1ccc(Cl)cc1 | 4.95 µM (active) | 
10 | CCC(C)c1ccccc1O (configuration not stated) |  | inactive
11 | O=P(O)(O)CCC(F)(F)C(F)(F)C(F)(F)C(F)(F)C(F)(F)C(F)(F)C(F)(F)C(F)(F)F | 30 µM (active) and 30.1 µM (active) | 
12 | O=C(NCc1ncc(C(F)(F)F)cc1Cl)c1c(Cl)cccc1Cl |  | inactive

Target: Peroxisome proliferator-activated receptor gamma (Homo sapiens) (UniProt P37231)
Assay: ATG_PPARg_TRANS: Attagene TRANS-FACTORIAL HepG2 Assay for human Peroxisome Proliferator-activated Receptor-gamma (PPARg) (AID 2283007)
Details: not given
Summary of the method: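 Twenty-four hours after chemical dosing of transiently transfected HepG2 cells, isolated RNA was converted to cDNA, reporter sequences amplified and 6-FAM-labelled, then HpaI-digested and analysed by capillary electrophoresis. Signal increase against DMSO was fitted.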

Sequence of Peroxisome proliferator-activated receptor gamma (Homo sapiens) (P37231 whole entry, looked up): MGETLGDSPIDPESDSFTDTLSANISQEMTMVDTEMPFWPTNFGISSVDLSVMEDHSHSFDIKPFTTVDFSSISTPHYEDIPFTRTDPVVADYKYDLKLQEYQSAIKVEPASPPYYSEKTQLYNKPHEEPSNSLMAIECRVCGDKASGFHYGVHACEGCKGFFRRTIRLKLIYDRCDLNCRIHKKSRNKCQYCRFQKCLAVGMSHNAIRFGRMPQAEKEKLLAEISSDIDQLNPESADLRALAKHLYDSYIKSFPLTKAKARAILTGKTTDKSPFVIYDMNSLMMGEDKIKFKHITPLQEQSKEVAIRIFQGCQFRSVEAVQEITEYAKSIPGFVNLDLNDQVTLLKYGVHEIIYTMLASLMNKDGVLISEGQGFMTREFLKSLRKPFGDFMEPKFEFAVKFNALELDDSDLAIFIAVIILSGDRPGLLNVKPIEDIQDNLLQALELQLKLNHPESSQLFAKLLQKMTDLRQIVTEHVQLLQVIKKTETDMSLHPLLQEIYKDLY

Row | Compound | outcome | AC50
13 | Cc1cccc2c1ccc1ccccc12 | inactive | 
14 | CCCCCCCCCCCCCCCCCC[N+](C)(C)Cc1ccccc1 |  | 83.5 µM (active)
15 | O=C(OC(=O)C(F)(F)C(F)(F)F)C(F)(F)C(F)(F)F | inactive | 
16 | Cc1ccc2ccc3ccc(C)cc3c2c1 | inactive | 
17 | CCCCCCC(C)(C)C(=O)O |  | 46.3 µM (active)
18 | COc1cc(OC)nc(NC(=O)NS(=O)(=O)Nc2ccccc2C(=O)N(C)C)n1 | inactive | 
19 | CCCCCCCCCCCC[N+](C)(C)CCCCCCCCCCCC | inactive | 
20 | O=S(=O)(c1ccc(OCc2ccccc2)cc1)c1ccccc1O |  | 0.66 µM (active)
21 | CC1COCc2cc3c(cc21)C(C)(C)C(C)C3(C)C (configuration not stated) |  | 66.9 µM (active)
22 | CCOC(C)=O | inactive | 
23 | O=C(F)C(F)(F)C(F)(F)C(F)(F)C(F)F | inactive | 
24 | O=c1cc(-c2ccccc2)oc2ccc3ccccc3c12 | inactive | 0.708 µM (active)
25 | O=C(O)C(F)(F)OC(F)(F)C(F)(F)OC(F)(F)C(F)(F)OC(F)(F)C(F)(F)C(F)(F)C(F)(F)F |  | 13.1 µM (active) and 19.1 µM (active)
26 | CC1=NN(c2ccccc2)C(=O)C1 |  | 57.1 µM (active) and 17.3 µM (active)
27 | C=C(c1ccc(C(=O)O)cc1)c1cc2c(cc1C)C(C)(C)CCC2(C)C |  | 11.1 µM (active) and 14.2 µM (active)
28 | O=C1c2ccccc2C(=O)c2c(O)c(O)cc(O)c21 |  | 31.9 µM (active)
29 | CCOC=C(C(=O)OCC)C(=O)OCC | inactive | 
30 | c1cc2cccc3c4cccc5cccc(c(c1)c23)c54 | inactive | 
31 | c1cnc2c(c1)ccc1cccnc12 | inactive | 
32 | CCCCCCOC(=O)c1ccc(O)cc1 |  | 23.2 µM (active)
33 | NNc1nc(-c2ccc([N+](=O)[O-])cc2)cs1 |  | 5.61 µM (active)
34 | CCC(C)c1ccccc1O (configuration not stated) | inactive | 
35 | C[N+](C)(CCCNS(=O)(=O)CCC(F)(F)C(F)(F)C(F)(F)C(F)(F)C(F)(F)C(F)(F)F)CC(=O)[O-] | inactive | 
36 | O=P(O)(O)CCC(F)(F)C(F)(F)C(F)(F)C(F)(F)C(F)(F)C(F)(F)C(F)(F)C(F)(F)F | inactive | 
37 | O=C(NCc1ncc(C(F)(F)F)cc1Cl)c1c(Cl)cccc1Cl |  | 13.7 µM (active)

Target: Nuclear receptor subfamily 1 group I member 2 (Homo sapiens) (UniProt O75469)
Assay: ATG_PXR_TRANS: Attagene TRANS-FACTORIAL HepG2 Assay for human Pregnane X Receptor (PXR) (AID 2283008)
Details: not given
Summary of the method: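 HepG2 cells transiently transfected with multiple reporter units, here a PXR-GAL4 chimera driving a GAL4-UAS reporter; 24 h compound exposure. Reporter mRNA measured by RT-PCR, FAM labelling and capillary electrophoresis; gain of signal fitted against DMSO baseline.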

Sequence of Nuclear receptor subfamily 1 group I member 2 (Homo sapiens) (O75469 whole entry, looked up): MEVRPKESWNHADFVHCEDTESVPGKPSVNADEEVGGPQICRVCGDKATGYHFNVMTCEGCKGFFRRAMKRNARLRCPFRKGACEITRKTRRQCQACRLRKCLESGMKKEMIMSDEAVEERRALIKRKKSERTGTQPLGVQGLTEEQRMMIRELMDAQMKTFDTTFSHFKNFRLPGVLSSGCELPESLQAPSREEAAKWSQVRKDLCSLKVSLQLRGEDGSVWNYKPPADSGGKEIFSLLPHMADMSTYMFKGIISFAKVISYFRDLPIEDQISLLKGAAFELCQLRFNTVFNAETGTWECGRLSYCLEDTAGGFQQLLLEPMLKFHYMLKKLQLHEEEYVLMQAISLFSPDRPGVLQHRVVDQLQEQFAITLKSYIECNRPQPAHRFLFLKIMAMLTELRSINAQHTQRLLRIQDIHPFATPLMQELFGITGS

Row | Compound | AC50 | outcome
38 | Cc1cccc2c1ccc1ccccc12 | 11.2 µM (active) | 
39 | CCCCCCCCCCCCCCCCCC[N+](C)(C)Cc1ccccc1 |  | inactive
40 | O=C(OC(=O)C(F)(F)C(F)(F)F)C(F)(F)C(F)(F)F |  | inactive
41 | Cc1ccc2ccc3ccc(C)cc3c2c1 | 14.4 µM (active) | 
42 | CCCCCCC(C)(C)C(=O)O |  | inactive
43 | CCCCCCCCCCCC[N+](C)(C)CCCCCCCCCCCC |  | inactive
44 | O=S(=O)(c1ccc(OCc2ccccc2)cc1)c1ccccc1O | 3.73 µM (active) | 
45 | CC1COCc2cc3c(cc21)C(C)(C)C(C)C3(C)C (configuration not stated) | 2.14 µM (active) | 
46 | CCOC(C)=O |  | inactive
47 | O=C(NO)c1ccccc1 |  | inactive
48 | O=C(F)C(F)(F)C(F)(F)C(F)(F)C(F)F |  | inactive
49 | O=c1cc(-c2ccccc2)oc2ccc3ccccc3c12 | 5.62 µM (active) | inactive
50 | Cc1ccccc1C(OCCN(C)C)c1ccccc1 (configuration not stated) |  | inactive
51 | O=C(O)C(F)(F)OC(F)(F)C(F)(F)OC(F)(F)C(F)(F)OC(F)(F)C(F)(F)C(F)(F)C(F)(F)F | 16.5 µM (active) and 19.4 µM (active) | 
52 | COC(=O)C(F)(F)C(F)(F)C(F)(F)C(F)(F)C(F)(F)F |  | inactive
53 | CC1=NN(c2ccccc2)C(=O)C1 |  | inactive

Row | Compound | AC50 | outcome
54 | O=C(O)CCC(F)(F)C(F)(F)C(F)(F)C(F)(F)C(F)(F)F |  | inactive
55 | Oc1cc2ccccc2cc1O |  | inactive
56 | NC(=NCCCCCCN=C(N)/N=C(\N)Nc1ccc(Cl)cc1)/N=C(\N)Nc1ccc(Cl)cc1 |  | inactive
57 | C=C(c1ccc(C(=O)O)cc1)c1cc2c(cc1C)C(C)(C)CCC2(C)C |  | inactive
58 | O=C1c2ccccc2C(=O)c2c(O)c(O)cc(O)c21 | 31.5 µM (active) | 
59 | CCOC=C(C(=O)OCC)C(=O)OCC |  | inactive
60 | CCc1cccc(CC)c1N(COC)C(=O)CS(=O)(=O)O | 7.05 µM (active) | 
61 | c1cc2cccc3c4cccc5cccc(c(c1)c23)c54 |  | inactive
62 | c1cnc2c(c1)ccc1cccnc12 | 26.4 µM (active) | inactive
63 | O=C(c1cc(O)c(O)c(O)c1)c1ccc(O)c(O)c1O |  | inactive
64 | CCCCCCOC(=O)c1ccc(O)cc1 | 25.6 µM (active) | 
65 | NNc1nc(-c2ccc([N+](=O)[O-])cc2)cs1 |  | inactive
66 | CCC(C)c1ccccc1O (configuration not stated) | 45.7 µM (active) and 24.8 µM (active) | 
67 | C[N+](C)(CCCNS(=O)(=O)CCC(F)(F)C(F)(F)C(F)(F)C(F)(F)C(F)(F)C(F)(F)F)CC(=O)[O-] | 0.00287 µM (active) | 
68 | O=C(NCc1ncc(C(F)(F)F)cc1Cl)c1c(Cl)cccc1Cl | 0.675 µM (active) | 
69 | CCCCN(C)C |  | inactive

— PubChem BioAssay (EPA / NIEHS)
